# Compound activity (PubChem)
# TDP1 cell noCPT: qHTS for Inhibitors of human tyrosyl-DNA phosphodiesterase 1 (TDP1): qHTS in cells in absence of CPT; AID 686978, 2013; Potency, µM (highest dose often 46.2 µM), actives largely listed as inhibitors; DT40 Tdp1-/- hTDP1 cells, no CPT, ATP luminescence, 48 h; hit rate 15% among 420,000; note: nearly all actives have a fitted effect of over 55% in size
#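 Readout: luminescence from CellTiter-Glo after 30 min in the dark at RT. Cells: DT40 Tdp1-/- with stable hTDP1, 400/well. Exposure: compounds alone, ≥48 hr, 37 °C.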
# IL-1B inflam inh: qHTS for Inhibitors of Inflammasome Signaling: IL-1-beta AlphaLISA Primary Screen | THP-1 LPS/ATP IL-1B secretion, AlphaLISA, 16 h; hits give low values | activity change, % at 57.5 µM | hit rate 4.7% among 360,000 | AID 743279, 2014; in the data active = activity change below about -50%; inconclusive = mostly about -30% to -49%
#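 THP-1 cells pretreated 1 hr with compounds (up to 57.5 uM final), then stimulated with LPS (250 ng/mL final) plus ATP (1.25 mM final); secreted IL-1B measured by AlphaLISA after 16 hr, decreased signal indicating inhibition.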
# RORgamma inh: qHTS for inhibitors of ROR gamma transcriptional activity. hit rate 5.4% among 310,000. Nuclear receptor ROR-gamma (Mus musculus), P51450. Drosophila S2 Gal4-RORgamma UAS-luciferase reporter, 20 h. Potency, µM (doses to about 53.6 µM), most hits filed as inhibitors; note: nearly all actives have a fitted effect of over 60% in size
# Target sequence (P51450 whole entry, looked up, the tested form may be a part): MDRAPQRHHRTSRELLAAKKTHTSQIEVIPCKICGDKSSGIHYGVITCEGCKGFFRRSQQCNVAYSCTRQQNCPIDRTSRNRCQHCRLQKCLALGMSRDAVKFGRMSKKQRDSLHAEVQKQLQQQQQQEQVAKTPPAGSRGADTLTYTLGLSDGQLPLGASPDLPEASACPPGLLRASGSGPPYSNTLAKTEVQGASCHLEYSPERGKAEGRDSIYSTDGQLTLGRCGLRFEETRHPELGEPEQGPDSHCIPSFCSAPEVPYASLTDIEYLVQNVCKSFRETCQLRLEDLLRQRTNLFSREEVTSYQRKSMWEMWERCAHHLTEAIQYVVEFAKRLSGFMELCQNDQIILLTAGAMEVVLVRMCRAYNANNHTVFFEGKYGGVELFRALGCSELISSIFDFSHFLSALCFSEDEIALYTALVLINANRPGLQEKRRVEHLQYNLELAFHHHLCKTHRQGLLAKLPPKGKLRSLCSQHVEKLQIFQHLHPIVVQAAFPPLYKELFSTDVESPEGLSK
#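 Stable Schneider cell line, Gal4 DNA-binding domain fused to ROR gamma, UAS-luciferase. Cmpd 1 hr RT → CuSO4 700 uM final → 20 hr RT → luciferase reagent 10 min → luminescence.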
# ELG1 repair inh: qHTS screen for small molecules that inhibit ELG1-dependent DNA repair in human embryonic kidney (HEK293T) cells expressing luciferase-tagged ELG1. Potency, µM (highest dose often 46.1 µM), usual class: inhibitors. HEK293T ELG1-luciferase reporter, luminescence, 16 h; DNA damage induced by 5-fluorouridine. hit rate 2.3% among 330,000; note: nearly all actives have a fitted effect of over 55% in size
#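 Reporter activity after DNA damage by 5-fluorouridine is monitored. Compound-treated cells incubate 16 hr at 37 °C, then ONE-Glo is added for 30 min before luminescence reading.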
# Gal4-VP16 FLuc: VP16 counterscreen qHTS for inhibitors of ROR gamma transcriptional activity; Potency, µM (highest dose often 53.6 µM), usual class: inhibitors; hit rate 3.5% among 310,000; Drosophila S2 Gal4-VP16 UAS-luciferase, luminescence, 20 h;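 note: Gal4-VP16 expression switched on by copper sulfate through the metallothionein promoter; nearly all actives have a fitted effect of over 50% in size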
# DT40 TDP1 CPT: qHTS for Inhibitors of human tyrosyl-DNA phosphodiesterase 1 (TDP1): qHTS in cells in presence of CPT; chicken DT40 Tdp1-/-;hTDP1 cells + 20 nM CPT, ATP luminescence, 48 h; Potency, µM (doses to about 46.2 µM), usual class: inhibitors; hit rate 12% among 420,000; note: nearly all actives have a fitted effect of over 55% in size
#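 Chicken DT40 Tdp1-/- cells stably complemented with human TDP1 were seeded at 400 cells/well in medium containing 20 nM camptothecin, exposed to pin-transferred compounds, and grown at 37 °C for at least 48 hr. Viability was read as ATP luminescence.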
# A number is an active result; 0 = inactive; ? = inconclusive; - = not tested or not shown. Rows were chosen to be rich in hits. Some 21% of all compounds tested hit in one or more screens of this group. Unless noted, calls come from the whole dose curve; as a rule, active = well fitted curve in the direction sought with a large enough effect; inconclusive = small, poorly fitted or top-dose-only effect, or another doubt; inactive = no such curve, though single readings can be large; an effect the other way counts as inactive or inconclusive.
SMILES,TDP1 cell noCPT,IL-1B inflam inh,RORgamma inh,ELG1 repair inh,Gal4-VP16 FLuc,DT40 TDP1 CPT
CCN(CC(=O)NCc1ccc(Cl)cc1)C(=O)CCc1ccccc1O,0,?,0,0,0,0
Cc1ccc(NC(=O)C(C)N2C(=O)C3CC=C(Cl)CC3C2=O)cc1 (stereo not given),0,0,0,0,0,0
CCC(c1nnnn1-c1ccc2c(c1)OCCO2)N1CCN(c2ccccn2)CC1 (stereo not given),0,0,-,-,-,0
COc1ccc(C)cc1NC(=O)CN1CCN(c2ccc(F)cc2)CC1,23µM,0,0,0,0,21µM
CN1OC[C@@H]2CN(S(=O)(=O)c3cccc(C(F)(F)F)c3)[C@H](c3ccc(-c4cccnc4)cc3)C[C@@H]21,21µM,0,-,-,-,29µM
CCCn1c(SCC(=O)NNC(=O)c2ccccc2)nnc1-c1cccnc1,0,0,0,?,0,0
COc1cc(OC)c(C(=O)OCCCOC(=O)c2cc(OC)c(OC)cc2OC)cc1OC,?,0,7.94µM,11.6µM,10µM,0
NC(=O)c1ccc(NC(=O)COC(=O)C2(c3cccc(F)c3)CCCC2)cc1,26µM,0,0,0,0,?
O=C(CO)[C@@H](O)[C@H](O)[C@@H](O)C(=O)O,0,-,-,-,-,0
Cc1ccc(CSc2nc3cccnc3n2Cc2ccc(C(=O)NCc3ccco3)cc2)cc1,0,-,-,-,-,0
CCc1cccc2c(-c3ccccc3)nc(SCC(=O)Nc3ccccc3OC)nc12,18µM,-,-,-,-,?
O=C(COc1ccc(C(=O)c2ccccc2)cc1)NCc1ccc(F)cc1,1µM,0,0,?,0,0.92µM
Cc1nn(-c2cccc(Cl)c2)c2nc(C(F)(F)F)[nH]c(=O)c12,29µM,0,0,0,0,?
CCCn1c(C)nc2c(NCCN(C(C)C)C(C)C)nc(C)nc21,-,-,0,-,0,-
Cc1ccc(CNC(=O)C2CCN(C(=O)c3cnn(-c4ccccc4)c3-n3cccc3)CC2)cc1,9.2µM,-,-,-,-,12µM
CCOC(=O)C1=C(C)N(c2ccccc2)C(=O)/C1=C\c1ccco1,?,-58.6,?,0,?,?
COc1ccc(C)cc1NC(=O)CSc1nnc(-c2cc3cccc(OC)c3o2)n1N,16µM,0,?,-,?,?
CCCCn1nnc(NC(=O)C(c2ccccc2)c2ccccc2)n1,0,0,0,0,0,0
Cc1ccc(Cl)cc1NS(=O)(=O)c1ccc(-n2cccn2)cc1,0,0,0,0,0,?
CCOc1ccc2nc(N3CCCC3C(=O)N3CCC(c4nc5ccccc5o4)CC3)nc(C)c2c1 (stereo not given),0,-,-,-,-,0
O=C(Cn1ncc2c([nH]c3ccccc32)c1=O)Nc1cc(F)ccc1F,0,-,-,-,-,0
O=C(Cc1cccs1)N(c1ccc(F)cc1)C1(C(=O)NC2CCCCC2)CCCC1,23µM,0,0,0,0,?
COc1ccc(C(=O)N(C)Cc2ccccn2)cc1OC1CCN(C(C)C)CC1,0,0,0,0,?,0
COc1ccc(OC)c(S(=O)(=O)NCC(c2ccc(N(C)C)cc2)N2CCOCC2)c1 (stereo not given),0,-,-,-,-,0
C=C1C(=O)OC2C=C(CO)C3OC3C3OC3(C)CC(OC(=O)/C(=C/C)COC(C)=O)C12 (stereo not given),1.8µM,-101,-,-,-,1.3µM
Cc1cccc(N(CC(=O)NC2CCCC2)C(=O)c2cc3cc4cccc(C)c4nc3s2)c1C,16µM,?,0,18µM,0,18µM
Cc1ccc(C(NC(=O)c2cccc(S(=O)(=O)N3CCN(C)CC3)c2)c2ccccc2)cc1 (stereo not given),0,?,-,0,-,0
